Measured values published in PubChem BioAssay (NCI).
Where “and” joins values, the source holds several entries; their conditions need not be identical. Equal entries are not always repeated. The panel holds about 83,000 compounds, 20% with a hit somewhere; the sample as a whole holds those more often.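 Single-concentration screen, 48 h exposure, 96-well plates. Endpoint: percent growth. Below 10 = active.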 Calls of active or inactive are those of the source.

system: MDA-MB-468 breast; test: NCI-60 one-dose screen, 48 h (100 = growth as untreated, 0 = no growth, -100 = all killed); settings: 10 µM unless noted

Structure (SMILES) | growth
Cc1cnc(N)s1 | 102% (inactive)
O=c1c2cc(F)ccc2sc2c(NCCCNCCO)nc3ccccc3c12 | -72.8% (active)
COc1ccc(C2OCC(C)(C)CO2)cc1OC | 92.4% (inactive)
COc1cc(C(=O)/C=C/c2c(-c3cccs3)nc3sc(C)cn23)cc(OC)c1OC | -4.34% (active)
COc1ccc(C(O)c2cc3c(N)c(C(=O)Nc4cccc(OC)c4)sc3nc2C)cc1 (stereo unspecified) | 5.65% (active)
CCOC(=O)c1sc2nc(-c3cc(OC)c(OC)c(OC)c3)nc(N3CCOCC3)c2c1C | 11.3% (inactive)
O=[N+]([O-])c1ccc2c(N=Nc3ccc4ccccc4c3O)c(O)cc(S(=O)(=O)O)c2c1 | 106% (inactive)
O=C1CNc2cc(Cl)ccc2N1 | 117% (inactive)
O=C(NNC(=O)N1c2ccccc2C=Cc2ccccc21)c1ccc2ccccc2c1 | 87.7% (inactive)
Nc1ccc(N=Nc2ccc(S(=O)(=O)O)cc2)c2ccccc12 | 97.2% (inactive)
CCCCC[n+]1ccc(SCC(=O)N(C)c2ccc(Oc3ccccc3)cc2)c2ccccc21 | 38.9% (inactive)
CCCC(=O)Oc1ccc(/C(=C(\C)c2ccc(OC)cc2)c2ccc(OCCN3CCCCC3)cc2)cc1 | 68.6% (inactive)
CCc1ccc(Oc2c(-c3ccc(OCc4ccc(Cl)cc4)cc3O)n[nH]c2C(F)(F)F)cc1 | 13.1% (inactive)
O=C(O)C(O)c1ccccc1 (stereo unspecified) | 100% (inactive)
O=C1C=C(Nc2ccccc2)c2ccccc2C1=O | 78% (inactive) and 76.9% (inactive)
NCCNc1nc(-c2ccccc2)nc2nc(-c3ccccc3)oc12 | 18.9% (inactive)
